Screens from PubChem BioAssay.
Caspase-1 inhib: allosteric or competitive inhibitors of human caspase-1. P29466. Caspase-1 enzyme, Ac-WEHD-AFC fluorogenic rate. Potency, µM (series often up to 57.5 µM), most hits filed as inhibitors. 0.03% of 75,000 active. AID 900
Luciferase inh: firefly luciferase inhibition | purified firefly luciferase, luminescence, 8 min | Potency, µM (doses to about 57.1 µM), actives largely listed as inhibitors | 2.2% of 72,000 active; note: nearly all actives have a fitted effect of over 40% in size
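Luminescence read-out after 8 min at room temperature; enzyme reaction used luciferin plus 10 uM ATP (linear range) in imidazole buffer pH 7.2 with KCl, MgCl2, Tween 20 and BSA. Each sample was run as a titration.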
Bst PK mod: modulators of Bacillus stearothermophilus pyruvate kinase; purified pyruvate kinase, luminescence ATP production; ribose 5-phosphate activator present at AC10; Potency, µM; 1.2% of 51,000 active; AID 361; in the data active = potency below about 11 µM; inconclusive = mostly about 12 µM to 25 µM;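 the screen sought inhibitors and activators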
Casp7 inh: allosteric or competitive inhibitors of human caspase-7 | P55210 | recombinant caspase-7, Ac-DEVD-AFC fluorescence rate | Potency, µM (top dose mostly 57.5 µM), most hits filed as inhibitors | 0.02% of 75,000 active | AID 889; active = well fitted inhibition curve with a large enough effect in the main read-out, with a control signal flat, not every such curve was filed as active; inconclusive = small, poorly fitted or top-dose-only effect, or a change in a side signal
Tau fil binding: tau filament binding; P10636; Potency, µM (doses to about 57.1 µM); recombinant tau filaments, thioflavin S fluorescence, 15 h; filaments grown with octadecylsulfate alongside compound; 2% of 71,000 active;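 note: actives lower thioflavin S fluorescence by blocking filaments or displacing dye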
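Assay mix: 1 uM His-tagged tau, 30 uM sodium octadecylsulfate, thioflavine S dye in HEPES/NaCl/DTT buffer. Compound is added prior to the inducer. Fluorescence after 15 h at 37 C.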
Each line names hits and unclear results; the compound was inactive in the other large screens. Most compounds without a hit are left out; they make up all but 4% or so of the library. Unless noted, calls come from the whole dose curve; as a rule, active = well fitted curve in the direction sought with a large enough effect; inconclusive = small, poorly fitted or top-dose-only effect, or another doubt; inactive = no such curve, though single readings can be large; an effect the other way counts as inactive or inconclusive.

CC(C)NC(=O)N1CC[C@@]2(CCCN(S(C)(=O)=O)C2)C1	none (no result: Bst PK mod)
O=c1ccc2c(o1)/C(=C/C=C(Cl)Cl)CCC2	Casp7 inh inconclusive, Tau fil binding 2µM (no result: Caspase-1 inhib, Bst PK mod)
COC(=O)c1ccc(CSc2nc(N)cc(N)n2)cc1	none
CCN1C(=O)/C(=c2\o/c(=C3\C=Cc4ccccc4N3CC)c(=O)n2CC)SC1=S	Tau fil binding inconclusive
COc1ccc(OC2C=CC(c3ccccc3)OC2CO)c(C(C)=O)c1 (centres undefined)	none (no result: Luciferase inh, Bst PK mod, Tau fil binding)
CCOC(=O)c1nn(-c2ccc(OC)cc2)c(=O)c2c(N)scc12	Caspase-1 inhib inconclusive, Tau fil binding 15.8µM
Cc1ccsc1C=Nc1ccc(O)cc1	Caspase-1 inhib inconclusive, Tau fil binding 20µM (no result: Bst PK mod)
CCN(CC)c1ccc2cc(NC(=O)CCC(=O)O)c(=O)oc2c1	Luciferase inh 16µM, Casp7 inh inconclusive (no result: Caspase-1 inhib)
COc1ccc(/C=N/n2c(N)nc3ccccc32)cc1OC	Luciferase inh 6.3µM, Bst PK mod 8.4
CN1CCN(c2ncc3nc(-c4cccc(C#N)c4)c(=O)n(C[C@H]4CCCO4)c3n2)CC1	Casp7 inh inconclusive (no result: Caspase-1 inhib, Bst PK mod)
Cc1noc(C)c1C(=O)OCC(=O)c1c[nH]c2ccccc12	Luciferase inh 15.8µM (no result: Bst PK mod)
CCOC(=O)c1cccc(NC(=O)c2cnc3ccccc3n2)c1	Tau fil binding 25.1µM (no result: Bst PK mod)
O=C1CCCC=C1[C@@H](O)CCOCc1ccccc1	none (no result: Bst PK mod, Tau fil binding)
O=C(NC1CCCCCCC1)c1ccc2c(c1)OCO2	Luciferase inh 16µM (no result: Bst PK mod)
O=C(c1cc2nc(-c3ccc(F)cc3)cc(C(F)(F)F)n2n1)N1CCCC1	none (no result: Bst PK mod)
COc1ccc(N2CCN(C(=O)C(C)(C)Oc3ccc(Cl)cc3)CC2)cc1	Tau fil binding 13µM (no result: Bst PK mod)
CC(C)(C)NC(=O)NC(=O)COc1ccccc1C#N	Luciferase inh 20µM
N#CC(CC(=O)O)=C(c1ccccc1)c1ccccc1	none (no result: Bst PK mod)
COc1ccc(-c2c(=O)n(OCc3ccccn3)c3ccccc3[n+]2[O-])cc1OC	Tau fil binding 2.5µM (no result: Bst PK mod)
COc1cccc(Cn2c(=O)c(C)nc3cnc(N4CCNCC4)nc32)c1	none (no result: Bst PK mod)
O=S(=O)(/N=C(/Nc1cc(N2CCOCC2)ncn1)c1ccccc1)c1ccccc1	Luciferase inh 3.2µM (no result: Bst PK mod)
O=C(c1cc2nc(-c3ccco3)cc(C(F)(F)F)n2n1)N1CCN(c2ccccn2)CC1	Caspase-1 inhib inconclusive, Casp7 inh inconclusive, Tau fil binding 25µM
Cc1c(NC(=O)CN2C(=O)c3ccccc3S2(=O)=O)c(=O)n(-c2ccccc2)n1C	none
ClCCl	none (no result: Luciferase inh, Bst PK mod)
Cn1c(=O)c(-c2ccc(Cl)cc2)nc2cnc(N3CCNCC3)nc21	Casp7 inh inconclusive (no result: Caspase-1 inhib, Bst PK mod)
COC(=O)c1ccc(C(NC(=O)OCc2ccccc2)/C(=C/[C@@H](C)C(=O)N(C)C)c2cccnc2)cc1 (some centres undefined)	none (no result: Luciferase inh, Bst PK mod)
O=C(O)[C@@H]1CS[C@@]2(CCCN(Cc3ccccc3)C2)N1	none (no result: Bst PK mod)
COc1ccc(NC(=O)c2sc(SC)nc2N)cc1	none (no result: Bst PK mod)
CNC(=O)CCc1nc(-c2ccc(C(C)(C)C)cc2)no1	Luciferase inh 13µM, Bst PK mod inconclusive
O=C(Nc1ccc2c(c1)OCO2)C1CCCCN1S(=O)(=O)c1ccc(F)cc1 (centres undefined)	Tau fil binding 12.6µM
O=c1c(-c2ccccc2)nc2cnc(N3CCNCC3)nc2n1Cc1cccs1	Casp7 inh inconclusive, Tau fil binding 5µM (no result: Caspase-1 inhib, Bst PK mod)
O=C(O)/C(=C\c1ccncc1)c1cccc2ccccc12	none (no result: Bst PK mod)
COc1ccc2nc(Nc3ccc4c(c3)OCO4)sc2c1	Tau fil binding 13µM
CC(=O)OC1CC(C)OC(C)O1 (centres undefined)	none (no result: Luciferase inh, Bst PK mod)
CCC(=O)Nc1ccc2c(c1)nc1n2CCSC1	none
O=c1c2cccc3c2c(nn1CN1CCOCC1)-c1ccccc1-3	Bst PK mod 2.9
Cc1cc(NC(=O)c2ccc3c(c2)OCO3)no1	Luciferase inh 7.9µM (no result: Bst PK mod)
O=C(NCCO)c1ccc2[nH]c3c(c2c1)CCCC3	Caspase-1 inhib inconclusive, Luciferase inh 16µM (no result: Bst PK mod)
Cc1c(NC(=O)CN2c3cccc4cccc(c34)S2(=O)=O)c(=O)n(-c2ccccc2)n1C	Bst PK mod 11
Cc1onc(-c2ccccc2Cl)c1C(=O)Nc1ccc(-n2nncc2C(C)(C)C)cc1	Tau fil binding 25µM
COc1ccc2c(c1)CCc1c(-c3noc4c3CCc3cc(OC)ccc3-4)noc1-2	none (no result: Bst PK mod)
O=C(C1CCN(S(=O)(=O)c2cccc3cccnc23)CC1)N1CCc2ccccc21	Bst PK mod 9.69
CCOC(=O)c1cccc(NC(=O)c2cccnc2)c1	none (no result: Bst PK mod)
Cc1ccc(S(=O)(=O)Oc2ccc(N=Nc3ccc(-c4ccc(N=Nc5c(O)ccc6cc(S(=O)(=O)O)cc(S(=O)(=O)O)c56)c(C)c4)cc3C)cc2)cc1	Tau fil binding 0.01µM (no result: Luciferase inh, Bst PK mod)
CN(C)C(=O)c1ccc(-c2cncnc2N2CCNCC2)cc1	none (no result: Bst PK mod)
